Among all 5,500 compounds or so, about 2,000 (36%) were called active. Another 18% or so got no clear call; they are omitted. Cut-off read from the data, not from the text of the source: active = normalized growth mostly below about 0.91 (no sharp cut-off); inconclusive = no clear call, values can overlap the other calls; inactive = mostly above about 0.92. The list shows a part of the results.
Assay: chemical genetic growth profiling, strain panel (AID 1159580);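 note: tested at 20 µM; growth read once vehicle control cultures reached saturation at 30 °C; 1 = growth at the plate median or of vehicle wells; lower values mean less growth of the strain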
Conditions: growth OD

Measured: normalized growth

CCN(CC)CCOC(=O)C(c1ccccc1)c1ccccc1
inactive: S. cerevisiae deletion strains, locus YKL068W, stronger effect = lower value 0.986 | S. cerevisiae deletion strains, locus YKL085W, strain MDH1 (second series), stronger effect = lower value 0.994 | S. cerevisiae deletion strains, locus YKL085W, strain MDH1, stronger effect = lower value 0.994 | S. cerevisiae deletion strains, locus YKL160W, strain elf1, stronger effect = lower value 0.985 | S. cerevisiae deletion strains, locus YKL190W, strain CNB1, stronger effect = lower value 0.989 | S. cerevisiae deletion strains, locus YKR001C, strain vps1, stronger effect = lower value 1 | S. cerevisiae deletion strains, locus YKR026C, strain gcn3, stronger effect = lower value 0.963 | S. cerevisiae deletion strains, locus YKR091W, strain srl3, stronger effect = lower value 0.98 | S. cerevisiae deletion strains, locus YLL001W, strain dnm1, stronger effect = lower value 0.952 | S. cerevisiae deletion strains, locus YLL026W, stronger effect = lower value 0.971 | S. cerevisiae deletion strains, locus YLL041C, strain sdh2, stronger effect = lower value 0.974 | S. cerevisiae deletion strains, locus YLR027C, strain aat2, stronger effect = lower value 0.985 | S. cerevisiae deletion strains, locus YLR039C, strain RIC1, stronger effect = lower value 1 | S. cerevisiae deletion strains, locus YLR058C, strain SHM2, stronger effect = lower value 0.999 | S. cerevisiae deletion strains, locus YLR102C, strain apc9, stronger effect = lower value 0.988 | S. cerevisiae deletion strains, locus YLR113W, strain HOG1, stronger effect = lower value 0.965 | S. cerevisiae deletion strains, locus YLR221C, strain rsa3, stronger effect = lower value 1 | S. cerevisiae deletion strains, locus YLR258W, strain gsy2, stronger effect = lower value 0.963 | S. cerevisiae deletion strains, locus YLR262C, strain YPT6 (second series), stronger effect = lower value 0.966 | S. cerevisiae deletion strains, locus YLR262C, strain YPT6, stronger effect = lower value 1 | S. cerevisiae deletion strains, locus YLR268W, strain sec22, stronger effect = lower value 0.984 | S. cerevisiae deletion strains, locus YLR320W, strain mms22, stronger effect = lower value 1.01 | S. cerevisiae deletion strains, locus YLR330W, strain CHS5, stronger effect = lower value 0.991 | S. cerevisiae deletion strains, locus YLR342W, strain FKS1 (second series), stronger effect = lower value 0.988 | S. cerevisiae deletion strains, locus YLR342W, strain FKS1, stronger effect = lower value 0.968 | S. cerevisiae deletion strains, locus YLR357W, strain rsc2, stronger effect = lower value 0.982 | S. cerevisiae deletion strains, locus YLR370C, strain arc18, stronger effect = lower value 0.945 | S. cerevisiae deletion strains, locus YLR371W, strain rom2, stronger effect = lower value 1 | S. cerevisiae deletion strains, locus YLR384C, strain iki3, stronger effect = lower value 0.97 | S. cerevisiae deletion strains, locus YLR418C, strain cdc73, stronger effect = lower value 0.961 | S. cerevisiae deletion strains, locus YML016C, strain PPZ1, stronger effect = lower value 0.998 | S. cerevisiae deletion strains, locus YML032C, strain rad52, stronger effect = lower value 1 | S. cerevisiae deletion strains, locus YML120C, strain ndi1, stronger effect = lower value 0.961 | S. cerevisiae deletion strains, locus YML124C, strain tub3, stronger effect = lower value 0.992 | S. cerevisiae deletion strains, locus YMR058W, strain fet3, stronger effect = lower value 0.97 | S. cerevisiae deletion strains, locus YMR078C, strain ctf18, stronger effect = lower value 0.983 | S. cerevisiae deletion strains, locus YMR125W, strain sto1, stronger effect = lower value 0.949 | S. cerevisiae deletion strains, locus YMR129W, stronger effect = lower value 0.975 | S. cerevisiae deletion strains, locus YMR205C, strain PFK2, stronger effect = lower value 0.971 | S. cerevisiae deletion strains, locus YMR223W, strain ubp8, stronger effect = lower value 0.98 | S. cerevisiae deletion strains, locus YMR231W, strain pep5, stronger effect = lower value 0.977 | S. cerevisiae deletion strains, locus YMR263W, strain SAP30, stronger effect = lower value 0.991 | S. cerevisiae deletion strains, locus YMR307W, strain GAS1, stronger effect = lower value 1.02 | S. cerevisiae deletion strains, locus YNL067W, strain RPL9B, stronger effect = lower value 1.01 | S. cerevisiae deletion strains, locus YNL071W, strain lat1, stronger effect = lower value 0.973 | S. cerevisiae deletion strains, locus YNL128W, strain TEP1, stronger effect = lower value 0.968 | S. cerevisiae deletion strains, locus YNL183C, strain NPR1, stronger effect = lower value 0.94 | S. cerevisiae deletion strains, locus YNL209W, strain ssb2, stronger effect = lower value 0.969 | S. cerevisiae deletion strains, locus YNL233W, strain BNI4, stronger effect = lower value 1.03 | S. cerevisiae deletion strains, locus YNL248C, strain rpa49, stronger effect = lower value 0.976 | S. cerevisiae deletion strains, locus YNL250W, strain rad50, stronger effect = lower value 0.99 | S. cerevisiae deletion strains, locus YNL271C, strain bni1, stronger effect = lower value 0.984 | S. cerevisiae deletion strains, locus YNL298W, strain CLA4, stronger effect = lower value 0.982 | S. cerevisiae deletion strains, locus YNL307C, strain MCK1, stronger effect = lower value 0.998 | S. cerevisiae deletion strains, locus YNL322C, strain KRE1 (second series), stronger effect = lower value 0.96 | S. cerevisiae deletion strains, locus YNL322C, strain KRE1, stronger effect = lower value 0.987 | S. cerevisiae deletion strains, locus YNR049C, strain mso1, stronger effect = lower value 0.96 | S. cerevisiae deletion strains, locus YNR052C, strain pop2, stronger effect = lower value 0.98 | S. cerevisiae deletion strains, locus YOL006C, strain TOP1, stronger effect = lower value 1.04 | S. cerevisiae deletion strains, locus YOL012C, strain htz1 0.836 | S. cerevisiae deletion strains, locus YOL147C, strain pex11, stronger effect = lower value 0.994 | S. cerevisiae deletion strains, locus YOR001W, strain rrp6, stronger effect = lower value 0.979 | S. cerevisiae deletion strains, locus YOR061W, strain CKA2, stronger effect = lower value 0.999 | S. cerevisiae deletion strains, locus YOR069W, strain VPS5, stronger effect = lower value 0.989 | S. cerevisiae deletion strains, locus YOR070C, strain gyp1, stronger effect = lower value 0.974 | S. cerevisiae deletion strains, locus YOR080W, strain dia2, stronger effect = lower value 0.957 | S. cerevisiae deletion strains, locus YOR083W, strain WHI5, stronger effect = lower value 0.977 | S. cerevisiae deletion strains, locus YOR106W, strain vam3, stronger effect = lower value 0.967 | S. cerevisiae deletion strains, locus YOR136W, strain idh2, stronger effect = lower value 0.993 | S. cerevisiae deletion strains, locus YOR144C, strain elg1, stronger effect = lower value 1 | S. cerevisiae deletion strains, locus YOR184W, strain ser1, stronger effect = lower value 0.982 | S. cerevisiae deletion strains, locus YOR231W, strain MKK1, stronger effect = lower value 0.989 | S. cerevisiae deletion strains, locus YOR265W, strain rbl2, stronger effect = lower value 0.968 | S. cerevisiae deletion strains, locus YOR270C, strain vph1, stronger effect = lower value 0.941 | S. cerevisiae deletion strains, locus YOR290C, strain snf2, stronger effect = lower value 0.975 | S. cerevisiae deletion strains, locus YOR316C, strain cot1, stronger effect = lower value 0.986 | S. cerevisiae deletion strains, locus YPL051W, strain arl3, stronger effect = lower value 0.978 | S. cerevisiae deletion strains, locus YPL055C, strain LGE1, stronger effect = lower value 1.02 | S. cerevisiae deletion strains, locus YPL078C, strain atp4, stronger effect = lower value 0.965 | S. cerevisiae deletion strains, locus YPL106C, strain sse1, stronger effect = lower value 0.931 | S. cerevisiae deletion strains, locus YPL240C, strain hsp82, stronger effect = lower value 0.958 | S. cerevisiae deletion strains, locus YPL241C, strain CIN2, stronger effect = lower value 0.991 | S. cerevisiae deletion strains, locus YPL256C, strain CLN2, stronger effect = lower value 0.971 | S. cerevisiae deletion strains, locus YPR119W, strain clb2, stronger effect = lower value 1 | S. cerevisiae deletion strains, locus YPR141C, strain kar3, stronger effect = lower value 0.989 | S. cerevisiae deletion strains, locus YPR163C, strain tif3, stronger effect = lower value 0.996 | S. cerevisiae deletion strains, locus YPR167C, strain met16, stronger effect = lower value 0.987 | S. cerevisiae deletion strains, strain wtn01, stronger effect = lower value 0.969 | S. cerevisiae strains, strain wild type, stronger effect = lower value 0.992
